Here are results for 36 compounds from PubChem BioAssay (EPA / NIEHS).

Active and inactive are the calls of the source. The calls were made as follows: active = hit-call score of the fitted dose curve at least 0.9, where 1 is the maximum; inactive = score below 0.9.

Read-out in this experiment: Monokine induced gamma interferon (MIG), CXCL9 (gene 4283)
Briefly: BSK_CASM3C_MIG: BioMAP Diversity Plus: CASM3C Assay for Monokine induced gamma interferon (MIG) Biomarker Activity (AID 2283048).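 Also: MIG protein level measured by ELISA.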 The note with it: primary human coronary artery smooth muscle cells; actives raise or lower the signal.
As for `CN(C)C(=O)Nc1cccc(C(F)(F)F)c1`, the result was inactive.

Take `COP(=O)(NC(C)=O)SC` (stereo unspecified): the result was inactive. On the same count and under the same terms, the entry for `CN(C)NC(=O)CCC(=O)O` is “inactive”; for `C[Si](Cn1cncn1)(c1ccc(F)cc1)c1ccc(F)cc1` it is “inactive”. What is called AC50 is the concentration giving half of the maximal activity seen. In the case of `CCCOCC(=Nc1ccc(Cl)cc1C(F)(F)F)n1ccnc1`, the AC50 was 20 µM (active). Take `CC1=NNC(=O)N(/N=C/c2cccnc2)C1`: the outcome was inactive.

For `C#CCC1=C(C)C(OC(=O)C2C(C=C(C)C)C2(C)C)CC1=O` (stereo unspecified), the outcome was inactive.

On to `COP(=O)(OC)C(O)C(Cl)(Cl)Cl` (stereo unspecified), for which the result was inactive. Consider `COP(=O)(OC)SCn1c(=O)oc2cc(Cl)cnc21`, for which the AC50 was 38.8 µM (active). As for `CCOP(=S)(Oc1cnc(C(C)(C)C)nc1)OC(C)C` (stereo unspecified), the outcome was inactive. The same measure, in the same setting: the entry for `CNC(=O)ON=C(SC)C(=O)N(C)C` is “inactive”; for `CCOP(=S)(OCC)SCCSCC` it is “inactive”. On to `CNc1cnn(-c2cccc(C(F)(F)F)c2)c(=O)c1Cl`, for which the outcome was inactive. As to `CC1(C(=O)Nc2ccc(O)c(Cl)c2Cl)CCCCC1`, the result was inactive. Same read-out and setting: the entry for `CN1COCN(Cc2cnc(Cl)s2)C1=N[N+](=O)[O-]` is “inactive”. Still for that read-out and setting: the entry for `CCCCSP(=O)(SCCCC)SCCCC` is “inactive”. Same read-out and setting: the entry for `CC(C1CC1)C(O)(Cn1cncn1)c1ccc(Cl)cc1` (stereo unspecified) is “inactive”. On to `CC[C@H](C)[C@H]1O[C@]2(C=C[C@@H]1C)C[C@@H]1C[C@@H](C/C=C(\C)[C@@H](O[C@H]3C[C@H](OC)[C@@H](O[C@H]4C[C@H](OC)[C@@H](NC)[C@H](C)O4)[C@H](C)O3)[C@@H](C)/C=C/C=C3\CO[C@@H]4[C@H](O)C(C)=C[C@@H](C(=O)O1)[C@]34O)O2`, for which the AC50 was 13.7 µM (active). In the case of `CC(C)=CC1C(C(=O)OCN2C(=O)C3=C(CCCC3)C2=O)C1(C)C` (stereo unspecified), the outcome was inactive.

In the case of `CC(Oc1cccc(Cl)c1)C(=O)O` (stereo unspecified), the result was inactive. The same measure, in the same setting: the entry for `CCc1cccc(C)c1N(C(=O)CCl)C(C)COC` (stereo unspecified) is “inactive”; for `Cc1nn(-c2cc(NS(C)(=O)=O)c(Cl)cc2Cl)c(=O)n1C(F)F` it is “inactive”. Turning to `N#CSCSC#N`, the AC50 was 14.1 µM (active). `Cc1ccn2nc(S(=O)(=O)Nc3c(F)cccc3F)nc2n1`: the result was inactive. Same read-out and setting: the entry for `C[N+]1(C)CCCCC1` is “inactive”; for `CCCOc1nn(C(=O)NS(=O)(=O)c2ccccc2C(=O)OC)c(=O)n1C` it is “inactive”; for `Nc1nc(N)nc(NC2CC2)n1` it is “inactive”.

Consider `Nc1c(Cl)cc([N+](=O)[O-])cc1Cl`, for which the outcome was inactive. The same measure, in the same setting: the entry for `CCc1cccc(CC)c1N(COC)C(=O)CCl` is “inactive”. For `CCCSP(=O)(OCC)Oc1ccc(Br)cc1Cl` (stereo unspecified), the outcome was inactive. For the compound `S=C1NCCN1`, the result was inactive. The same measure, in the same setting: the entry for `CCOP(=S)(OCC)Oc1ccc([N+](=O)[O-])cc1` is “inactive”; for `CCC(=O)Nc1ccc(Cl)c(Cl)c1` it is “inactive”; for `CCCCOC(=O)c1ccccc1C(=O)O` it is “inactive”.

Regarding `C#CC(C)(C)NC(=O)c1cc(Cl)cc(Cl)c1`, the outcome was inactive. On to `COc1cc(OC)nc(Sc2cccc(Cl)c2C(=O)O)n1`, for which the outcome was inactive.
